The panel holds about 83,000 compounds, 20% with a hit somewhere; the sample as a whole holds those more often.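 48-hour exposure, single concentration, 96-well plates; percent growth endpoint where 0 means no net growth. Active: below 10.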 Values without a mark were called inactive. Activity calls are given as the source filed them.

Test systems include NCI-H23 lung; NCI-H226 lung; NCI-H322M lung; HOP-62 NSCLC; NCI-H460 lung; HOP-92 NSCLC; NCI-H522 lung; A549/ATCC NSCLC; 786-0 renal; COLO 205 colon; DU-145 prostate; K-562 leukemia; MALME-3M melanoma; MDA-MB-231 breast; RXF 393 renal; SF-268 CNS; SF-295 CNS; SF-539 CNS; UACC-257 melanoma; M14 melanoma.
Common to all, as to experiment: NCI-60 one-dose screen, 48 h (100 = growth as untreated, 0 = no growth, -100 = all killed)
What all share (settings): 10 µM unless noted

On to `CC(C)(C)c1nc2c(s1)c1nc(N)ncc1c1ccc(NS(=O)(=O)c3c(F)cccc3F)c(F)c12`, for which the growth in the assay on NCI-H23 lung was 78.5%; with NCI-H226 lung, 65.4%; in the assay with NCI-H322M lung, 60.4%; in the assay on HOP-62 NSCLC, 84.1%; in the assay on NCI-H460 lung it was 52.5%; with HOP-92 NSCLC it was 44.1%. Also, the growth in the assay with NCI-H522 lung was 50.3%; in the assay on A549/ATCC NSCLC, 55.8%; in the assay with 786-0 renal it was 66.1%; with COLO 205 colon it was 4.03% (active); in the assay on DU-145 prostate it was 49.9%; in the assay on K-562 leukemia it was 66.3%. Also, the growth with MALME-3M melanoma was -31.6% (active); in the assay with MDA-MB-231 breast it was 29.2%; with RXF 393 renal it was 13.6%; in the assay on SF-268 CNS, 79.1%; in the assay on SF-295 CNS, 60.7%; with SF-539 CNS, 79.7%. Also, the growth in the assay on UACC-257 melanoma is -13.1% (active); in the assay with M14 melanoma it was 7.08% (active).

`O=C1Nc2ccc(Cl)cc2/C1=N/c1nc(-c2ccc(F)cc2)cs1`: the growth in the assay with NCI-H23 lung is 44%; in the assay with NCI-H226 lung it was 75%; in the assay with NCI-H322M lung it was 65.7%; in the assay on HOP-62 NSCLC it was 54.1%; with NCI-H460 lung it was 34.1%; in the assay with HOP-92 NSCLC, 34.3%. For the same molecule, the growth with NCI-H522 lung was 20.7%; in the assay with A549/ATCC NSCLC it was 43.6%; with 786-0 renal, 47.3%; in the assay with COLO 205 colon, 31.4%; in the assay with DU-145 prostate, 69.8%; in the assay on K-562 leukemia, 14.6%. The growth is 53.6% in the assay on MALME-3M melanoma; 31.3% in the assay with MDA-MB-231 breast; 37% in the assay on RXF 393 renal; 46% in the assay on SF-268 CNS; 39.6% in the assay on SF-295 CNS; 48.6% with SF-539 CNS. For the same molecule, the figures for the growth in the assay on UACC-257 melanoma and with M14 melanoma were 36.5% and 38.7%, respectively.

With `Nc1c(C(=O)Nc2ccccn2)sc2nc3c(cc12)C(=O)CCC3`, the growth with NCI-H23 lung is 46.1%; with NCI-H226 lung, 74.7%; in the assay with NCI-H322M lung it was 43.6%; with HOP-62 NSCLC, 40.6%; in the assay with NCI-H460 lung, 6.33% (active); with HOP-92 NSCLC it was 87.3%. In addition, the growth is 12% with NCI-H522 lung; 18% in the assay on A549/ATCC NSCLC; 35.4% in the assay with 786-0 renal; 7.57% (active) in the assay on COLO 205 colon; 5.74% (active) in the assay on DU-145 prostate; 22.2% in the assay with K-562 leukemia. Also, the growth in the assay with MALME-3M melanoma is 58.2%; with MDA-MB-231 breast, 51.6%; in the assay on RXF 393 renal, 1.88% (active); in the assay with SF-268 CNS, 53.1%; with SF-295 CNS, 16.2%; in the assay on SF-539 CNS it was 14.6%. Further, the growth in the assay on UACC-257 melanoma is 69.8%; with M14 melanoma, 18.3%.

In the case of `Nn1c(SCC(=O)Nc2ccc(Cl)cc2)nnc1-c1cc(F)c(Cl)cc1Cl`, the growth with NCI-H23 lung was 93%; with NCI-H226 lung, 93.5%; with NCI-H322M lung it was 80.2%; with HOP-62 NSCLC, 55.8%; with NCI-H460 lung, 90%; in the assay on HOP-92 NSCLC it was 76.6%. Besides, the growth was 66.1% in the assay with NCI-H522 lung; 87.2% in the assay with A549/ATCC NSCLC; 93.4% in the assay with 786-0 renal; 96.6% with COLO 205 colon; 108% in the assay on DU-145 prostate; 77.4% in the assay with K-562 leukemia. The growth with MALME-3M melanoma is 92.6%; in the assay on MDA-MB-231 breast, 81.8%; in the assay with RXF 393 renal it was 117%; in the assay on SF-268 CNS it was 97.4%; in the assay with SF-295 CNS it was 87.9%; in the assay with SF-539 CNS, 92.9%. In addition, the growth is 98.2% with UACC-257 melanoma and 96.9% with M14 melanoma.

As to `Cc1nc(C)c(C)nc1C`, the growth in the assay on NCI-H23 lung is 102%; in the assay with NCI-H226 lung, 104%; with NCI-H322M lung, 103%; in the assay on HOP-62 NSCLC it was 100%; in the assay on NCI-H460 lung, 109%; in the assay with HOP-92 NSCLC it was 103%. The growth was 84.6% in the assay with NCI-H522 lung; 86.6% in the assay on A549/ATCC NSCLC; 96.9% in the assay on 786-0 renal; 119% with COLO 205 colon; 108% with DU-145 prostate; 93.1% in the assay on K-562 leukemia. Also, the growth in the assay with MALME-3M melanoma was 102%; with MDA-MB-231 breast it was 108%; in the assay with RXF 393 renal it was 120%; in the assay on SF-268 CNS it was 105%; with SF-295 CNS, 107%; with SF-539 CNS, 104%. Further, the values for the growth in the assay on UACC-257 melanoma and in the assay with M14 melanoma were 88.1% and 101%, respectively.

As to `CC1(C)CC[C@]2(c3nnc(-c4ccncc4)o3)CC[C@]3(C)C(=CC[C@@H]4[C@@]5(C)CCC(=O)C(C)(C)[C@@H]5CC[C@]43C)[C@@H]2C1`, the growth is 85.6% with NCI-H23 lung; 64.9% in the assay with NCI-H226 lung; 91.3% in the assay on NCI-H322M lung; 87.6% in the assay on HOP-62 NSCLC; 77.9% in the assay on NCI-H460 lung; 92.2% with HOP-92 NSCLC. Besides, the growth in the assay with NCI-H522 lung is 71.2%; in the assay on A549/ATCC NSCLC, 73.7%; in the assay with 786-0 renal, 85%; in the assay on COLO 205 colon, 85%; in the assay with DU-145 prostate, 91.2%; with K-562 leukemia, 62.1%. Also, the growth in the assay with MALME-3M melanoma was 86.1%; with MDA-MB-231 breast, 87%; with RXF 393 renal it was 101%; in the assay on SF-268 CNS it was 81.5%; in the assay with SF-295 CNS, 79.7%; in the assay on SF-539 CNS, 90.7%. Also, the growth in the assay on UACC-257 melanoma was 78.4%; with M14 melanoma, 84.3%.

As to `N#Cc1ccc(Oc2ccc3ccc(=O)oc3c2)cc1`, the growth is 101% in the assay with NCI-H23 lung; 102% with NCI-H226 lung; 111% with NCI-H322M lung; 102% in the assay with HOP-62 NSCLC; 103% in the assay on NCI-H460 lung; 67% in the assay on HOP-92 NSCLC. Besides, the growth is 105% in the assay on NCI-H522 lung; 109% with A549/ATCC NSCLC; 95.5% in the assay with 786-0 renal; 102% in the assay on COLO 205 colon; 107% with DU-145 prostate; 79% in the assay on K-562 leukemia. Also, the growth is 126% with MALME-3M melanoma; 98.5% in the assay on MDA-MB-231 breast; 81.8% in the assay on RXF 393 renal; 105% in the assay with SF-268 CNS; 112% in the assay with SF-295 CNS; 101% in the assay with SF-539 CNS. Also, the growth with UACC-257 melanoma is 114%; in the assay with M14 melanoma it was 92%.

Turning to `COc1ccccc1N1CCN(CCCOc2ccc(C(=O)/C=C3/C(=O)Nc4ccccc43)cc2)CC1`, the growth in the assay with NCI-H23 lung is 45.3%; with NCI-H226 lung, 53%; with NCI-H322M lung, 88.7%; in the assay with HOP-62 NSCLC, 38.2%; in the assay on NCI-H460 lung, 66.4%; with HOP-92 NSCLC it was 18.2%. Also, the growth is 65.9% in the assay on NCI-H522 lung; 76% with A549/ATCC NSCLC; 45.7% in the assay on 786-0 renal; 65.5% in the assay on COLO 205 colon; 81.8% with DU-145 prostate; 17.6% with K-562 leukemia. The growth is 66.5% with MALME-3M melanoma; 57% with MDA-MB-231 breast; 72.4% in the assay on RXF 393 renal; 86.9% with SF-268 CNS; 71.1% with SF-295 CNS; 81.5% with SF-539 CNS. Moreover, the results for the growth with UACC-257 melanoma and in the assay on M14 melanoma were 90.2% and 66%, respectively.

The values above are taken from PubChem BioAssay (NCI).
